Source: PubChem
Shown are actives, neighbours in structure and some others; about 2.6% of the full set was active somewhere.
PAFAH1B3 inh: inhibitors of human PAFAH1B3; inhibition, % at 3.39 µM; 0.28% of 340,000 active; Q15102; recombinant PAFAH1B3, FP-rhodamine probe, fluorescence polarization;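 active means inhibition above the screen-wide average of all tested compounds plus 3 SD, cut at about 25% in these data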
Target sequence (Q15102 whole entry, looked up): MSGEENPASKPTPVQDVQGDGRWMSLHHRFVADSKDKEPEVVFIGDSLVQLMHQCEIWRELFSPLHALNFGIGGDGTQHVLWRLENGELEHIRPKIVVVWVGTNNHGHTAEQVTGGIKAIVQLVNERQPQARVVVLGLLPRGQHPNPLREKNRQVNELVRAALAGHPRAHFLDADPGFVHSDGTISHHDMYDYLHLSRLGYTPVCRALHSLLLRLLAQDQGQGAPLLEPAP
PKA-R1A act: activates the PKA-R1A holoenzyme complex; AID 504707; P00514+P68181; PKA-R1A dissociation, Cy5-IP20 fluorescence polarization; scaled: DMSO 0%, 113 µM cGMP 100%; 0.083% of 340,000 active; activation, % at 11.4 µM;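 active means percent activation above the mean of all tested compounds plus 3 SD, cut at about 19% in these data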;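 further: higher means more PKAc released from R1A so a rise in polarization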
PKA-R2B activ: activators of human PKA-R2B complex; activation, % at 11.4 µM; P22694+P31323; 0.079% of 340,000 active; PKA-R2B holoenzyme dissociation, Cy5-IP20 fluorescence polarization; R2B truncated from residue 108, S112A mutant; 0% DMSO only, 100% 113 µM cGMP;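 active means activation above a cutoff set at the mean over all compounds plus 3 SD, cut at about 18% in these data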;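 further: higher means more holoenzyme dissociation and a rise in polarization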
Target sequence (P31323 whole entry, looked up, other chains not shown, the tested form may be a part): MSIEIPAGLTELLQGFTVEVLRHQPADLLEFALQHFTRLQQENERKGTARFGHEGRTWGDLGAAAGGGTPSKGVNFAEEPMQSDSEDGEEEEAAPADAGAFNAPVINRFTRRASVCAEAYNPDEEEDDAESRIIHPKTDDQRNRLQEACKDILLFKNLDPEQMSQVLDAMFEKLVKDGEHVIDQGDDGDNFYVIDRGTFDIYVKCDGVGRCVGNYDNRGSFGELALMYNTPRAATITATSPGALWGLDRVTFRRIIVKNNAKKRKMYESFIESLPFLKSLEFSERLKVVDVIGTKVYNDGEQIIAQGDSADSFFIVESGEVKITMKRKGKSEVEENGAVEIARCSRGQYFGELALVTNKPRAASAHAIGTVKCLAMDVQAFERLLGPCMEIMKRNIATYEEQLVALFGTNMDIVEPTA
pPAFAH inh: inhibitors of human plasma PAF acetylhydrolase (pPAFAH); recombinant pPAFAH, FP-rhodamine probe fluorescence polarization; inhibition, % at 3.39 µM; 1.5% of 330,000 active; AID 463082;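 active means inhibition above the mean inhibition across the screen plus 3 SD, cut at about 25% in these data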;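 further: inhibitors block binding of the rhodamine activity-based probe so polarization drops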
PAFAH2 inh: PAFAH2 (human) inhibition; Q99487; recombinant PAFAH2, FP-rhodamine activity probe, fluorescence polarization; inhibition, % at 3.39 µM; 0.99% of 340,000 active; AID 492956;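 active means inhibition above the mean over all tested compounds plus 3 SD, cut at about 30% in these data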;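 further: inhibitors block probe labeling of enzyme so polarization drops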
PAFAH1B2 FP inh: PAFAH1B2 (human) inhibition | P68402 | recombinant PAFAH1B2, FP-rhodamine activity probe, fluorescence polarization | inhibition, % at 3.39 µM | 1.2% of 340,000 active;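 active means inhibition above the mean of all tested compounds plus 3 SD, cut at about 24% in these data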
PAFAH2 FP conf: PAFAH2 (human) inhibition, confirmed | shares compounds with PAFAH2 inh | recombinant PAFAH2, FP-rhodamine activity probe, fluorescence polarization | inhibition, % at 3.39 µM | 65% of 2,300 active;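 active means mean inhibition over three repeats above a set limit taken from the earlier primary screen, cut at about 30% in these data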;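 further: inhibitor blocks binding of rhodamine activity probe so polarization falls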
A number is an active result; i = inactive; nt = not tested or not shown.

SMILES	PAFAH1B3 inh	PKA-R1A act	PKA-R2B activ	pPAFAH inh	PAFAH2 inh	PAFAH1B2 FP inh	PAFAH2 FP conf
N#CC1(Nc2ccc(C(=O)O)cc2)CCCC1	i	i	i	nt	i	i	nt
CC(=O)Nc1cccc(C(=O)OCC(=O)NC(C)c2ccc(F)cc2)c1 (configuration not stated)	i	i	i	i	46	i	36
CN(/N=C/c1cc([N+](=O)[O-])ccc1O)c1ccccc1	i	i	i	i	35.1	i	31.0
CCOC(=O)C(N)CSC1CC(=O)N(c2ccc(C(=O)OC)cc2)C1=O (configuration not stated)	i	i	i	i	i	i	nt
CN(C(=O)c1cccc(NC(=O)Cc2ccc(NC(=O)C3CCN(C(=O)C4CCC4)CC3)cc2)c1)C1CCCCC1	i	i	i	nt	i	i	nt
COc1ccc(C(=O)OCC(=O)NC2CCCC2)c(OC)c1OC	i	i	i	i	89	i	81
C=CCCC(=O)N1C[C@H]2CON(C)[C@H]2C[C@H]1c1cccc(Oc2ccccc2)c1	nt	i	i	nt	nt	nt	nt
Cc1cc(C)n(C(=O)c2ccc(NC(=O)C3CC3)cc2)n1	i	i	i	i	i	i	nt
CCc1ccc(C(=O)COC(=O)CNC(=O)C2CCCCC2)cc1	i	i	i	nt	i	i	nt
Cc1onc(-c2ccccc2Cl)c1C(=O)N[C@@H](C)c1ccccc1	nt	nt	nt	i	nt	nt	nt
CCn1c(CCC(N)=O)nnc1SCC(=O)Nc1cccc(S(=O)(=O)N2CCCC2)c1	i	i	i	i	i	i	nt
CC(=O)c1ccc(NC(=O)COC(=O)/C=C/c2cccs2)cc1	i	i	i	i	57	i	46
COc1ccc(C(=O)OCC(=O)Nc2ccc3c(c2)OCCO3)c(OC)c1	i	i	i	i	55	i	50
O=C(O)C(Cc1ccccc1)N1C(=O)/C(=C/C=C/c2ccco2)SC1=S (configuration not stated)	i	i	i	nt	59.9	i	47.0
CCOC(=O)C1=C(C)N=c2s/c(=C\c3ccc(O)c([N+](=O)[O-])c3)c(=O)n2C1c1ccccc1OC (configuration not stated)	i	i	i	i	36	i	i
O=C(COC(=O)Cn1cc(C(F)(F)F)ccc1=O)Nc1ccccc1	i	i	i	i	68	i	60
O=[N+]([O-])c1ccc(O)c(C=Nc2ccc3c(c2)OCCO3)c1	i	i	i	i	i	i	nt
O=C(OCc1nc2ccccc2s1)c1cccc(S(=O)(=O)N2CCOCC2)c1	i	i	i	i	45	i	i
Cc1c(Cl)cnc(NC(=O)COC(=O)c2ccc3ncsc3c2)c1Cl	i	i	i	i	47.3	i	36.4
COc1ccc(C(=O)OCC(=O)NC2CC2)cc1F	i	i	i	i	49	i	31
O=C(COC(=O)/C=C/c1ccc(OC(F)F)cc1)Nc1cccc(S(=O)(=O)N2CCCC2)c1	i	i	i	i	34	i	37
COCCCNC1=C(C#N)C(=O)NC(c2cccs2)S1 (configuration not stated)	nt	i	i	nt	nt	nt	nt
Cc1ccc(C(=O)O/N=C/c2ccc3c(c2)OCO3)cc1	i	i	i	i	48	i	51
CCCCN(CCCC)CCNC(=O)c1cn(C)c2ccc(S(=O)(=O)N(C)C3CCCCC3)cc2c1=O	i	i	i	i	i	i	nt
O=[N+]([O-])c1ccc(CN2CCCCCC2)s1	i	i	i	i	32.0	i	i
SMILES	PAFAH1B3 inh	PKA-R1A act	PKA-R2B activ	pPAFAH inh	PAFAH2 inh	PAFAH1B2 FP inh	PAFAH2 FP conf
Cc1ccn(CCC(=O)NC2CC(C)(C)Cc3c2cnn3-c2ccccc2C)n1 (configuration not stated)	i	i	i	i	i	i	nt
Cc1ccc(NC(=O)COC(=O)/C=C/c2ccc(Br)o2)cc1S(=O)(=O)N(C)C	i	i	i	i	64	i	59
CC(C)C(=O)Nc1ccccc1Cc1ccccc1	i	i	i	i	i	i	nt
COc1ccc(S(=O)(=O)N2CCCCCC2)cc1NC(=O)CN1C(=O)NC(C)(c2ccc(C)cc2)C1=O (configuration not stated)	i	i	i	i	i	i	nt
Cc1ccc(S(=O)(=O)Nc2c(O)c3ccccc3oc2=O)cc1C	i	i	i	i	43.1	i	i
Cc1ccc(S(=O)(=O)OCC(=O)Nc2ccc(C(=O)O)c(O)c2)cc1	i	i	i	nt	i	i	nt
CC(=O)c1cccc(NC(=O)CSc2ccc(-c3ccco3)nn2)c1	i	i	i	i	i	i	nt
O=C(COC(=O)c1ccc(=O)[nH]c1)Nc1cccc(S(=O)(=O)N2CCOCC2)c1	i	i	i	i	66	i	48
Cc1ccc(NC(=O)COC(=O)c2ccc(Cl)nc2)cc1S(=O)(=O)N1CCCCC1	i	i	i	i	36.1	i	38.4
COc1ccc(/C=C/C(=O)OCC(=O)NCCC2=CCCCC2)cc1OC	i	i	i	i	65.1	i	50.3
O=S1(=O)CC/C(=N\Nc2ccccc2)c2ccsc21	i	i	i	i	i	i	nt
COc1ccc(CCN=C(N)NS(=O)(=O)c2ccc(F)cc2)cc1	i	i	i	i	i	i	nt
NC(=O)Nc1ccc(C(=O)OCC(=O)Nc2ccc(Cl)cn2)cc1	i	i	i	i	82	i	72
COc1cccc(CNc2ccc(Br)cn2)c1O	i	i	i	i	75.2	i	i
COc1ccccc1/C=C/C(=O)OCC(=O)Nc1ccc(Cl)cn1	i	i	i	i	83.0	i	79.0
Cc1nc(NC(=O)COC(=O)c2cccs2)c(Cl)cc1Cl	i	i	i	nt	43	i	i
O=C(Cc1ccccc1[N+](=O)[O-])OCc1cccc([N+](=O)[O-])c1	nt	nt	nt	i	nt	nt	nt
COc1ccc(C(=O)OCC(=O)NC2CCCC2)c(OC)c1	i	i	i	i	70	i	56
O=C(/C=C/c1ccc(OC(F)F)cc1)OCC(=O)N1CCc2ccccc21	i	i	i	i	i	i	nt
COCCNC(=O)C(c1ccc(F)cc1)N(Cc1ccccc1)C(=O)CCC(=O)Nc1ccccn1 (configuration not stated)	i	i	i	i	i	i	nt
N/C(=N\OC(=O)CCC1CCCC1)c1ccccc1	i	i	i	i	i	i	nt
Cc1ccnn1-c1ccc(C(=O)OCC(=O)Nc2ccc(F)cc2)cc1	i	i	i	nt	55.4	i	60.1
Cc1c(C(c2ccc(Br)cc2)c2c(C)n(C)n(-c3ccccc3)c2=O)c(=O)n(-c2ccccc2)n1C	i	i	i	i	36.8	i	i
N=c1c2ccccc2nc2n1CCCCC2	nt	i	i	nt	nt	nt	nt
CCN(c1ccccc1)S(=O)(=O)c1ccc(OC)c(NC(=O)Cc2ccccc2OC)c1	i	i	i	i	29.8	i	i
